In PubChem BioAssay:

tested on: XIP peptide (Xip251-270); experiment: compounds binding XIP fragment 251-270 – biochemical, small-molecule microarray, fluorescence 635/667 nm, 0.5 µg/mL protein, primary screen (AID 1183); conditions: fluorescence 635 nm, higher = more signal

SMILES | composite z-score
C=C[C@H](C)[C@@H](O)c1ccc(O)c2ccccc12 | 0.507
COc1ccc(CCNC(=O)[C@@]2(Sc3ccc(C)cc3)CC(=O)N(Cc3ccccc3Cl)[C@@H]2c2ccc(CO)cc2I)cc1 | 0.391
COCCOC(=O)N1C(=O)[C@@]2(c3cc(C#CCNC(N)=O)ccc31)[C@H](C(=O)N1CCN(c3ncccn3)CC1)[C@H]1C(=O)O[C@H](c3ccccc3)[C@H](c3ccccc3)N1[C@@H]2c1ccccc1OCCO | 0.588
CCCCCN1CC=CC23O[C@@H]4/C=C\CCCOC(=O)C4[C@H]2C(=O)N(CCCCCCO)[C@@H]3C1=O (stereo partly drawn) | -0.0516
O=C1N(CCS(=O)(=O)c2ccccc2)Cc2ccccc2C[C@]12N=C(c1ccc(OCCCO)cc1)O[C@@H]2c1ccccc1 | 0.789
COC(=O)[C@@]1(Cc2ccccc2N=[N+]=[N-])COC(c2ccc(OCCCO)cc2)=N1 | 0.66
C=C(CCCC)C(=O)CC[C@H](OC(=O)c1cccnc1)c1cccc(OCCO)c1 | 0.143
CCOC(=O)C[C@H]1[C@H](OC(=O)c2ccc(-c3ccccc3)cc2)[C@@H](NC(=O)c2ccc3ccccc3c2)c2cc(OCCCO)ccc2N1C(=O)Cc1ccc(OC)cc1 | -0.0332

tested on: not listed separately; experiment: blood-stage malaria parasite viability loss – strain 3D7, DAPI fluorescence, 100 nL, primary screen (AID 1184);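 further: parasites grown inside human red blood cells in medium with human serum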; conditions: P. falciparum 3D7 growth, 3 d, higher = more signal

SMILES | z-score
Cc1cc(C)c(C(O)C2C=CC3C(=O)N(c4ccccc4)C(=O)C3N2Nc2ccc(C#N)cc2)c(C)c1 (stereo not drawn) | -0.558
COCCOC(=O)N1C(=O)[C@@]2(c3cc(C#CCNC(N)=O)ccc31)[C@H](c1ccc(OCCO)cc1)N1[C@H](c3ccccc3)[C@H](c3ccccc3)OC(=O)[C@H]1[C@@H]2C(=O)N1CCc2cc(OC)c(OC)cc2C1 | -0.605
Cc1ccc(S[C@]2(C(=O)NCC(C)C)CC(=O)N(Cc3ccccc3)[C@@H]2c2ccc(CO)cc2I)cc1 | -0.769
C=CC(=C)C1=CCO[C@@H]1[C@H]1CCCN1S(=O)(=O)c1ccccc1[N+](=O)[O-] | -1.51
COCC(=C=CC[C@@H](O)c1ccc(CO)o1)CCO | -1.61
[N-]=[N+]=Nc1ccccc1C[C@]1(C(=O)NCCN2CCOCC2)N=C(c2ccc(OCCCO)cc2)O[C@H]1c1ccccc1 | -2.37
COc1ccc(C(=O)Nc2cccc(CN3C(=O)[C@]4(O[C@H](CC(=O)N5CCC[C@H]5CO)[C@@H]([Si](C)(C)c5ccc(OC)cc5)[C@@H]4C)c4ccccc43)c2)cc1 | -1.34
CCCCCN1CC=CC23O[C@@H]4/C=C\CCC(C)OC(=O)C4[C@H]2C(=O)N(CCCCCO)[C@@H]3C1=O (stereo partly drawn) | -1.24
CCCCCN1CC=CC23O[C@@H]4C=CCOC(=O)[C@@H]4[C@H]2C(=O)N(CCCO)[C@@H]3C1=O (stereo partly drawn) | -1.8
O=C1O[C@H](c2ccccc2)[C@H](c2ccccc2)N2[C@H]1[C@@H](C(=O)Nc1nc3ccccc3s1)[C@]1(C(=O)Nc3ccccc31)[C@H]2c1ccc(O)cc1 | -0.739
O=C1O[C@H](c2ccccc2)[C@H](c2ccccc2)N2[C@H]1[C@@H](C(=O)O)[C@]1(C(=O)Nc3ccc(C#CC4=CCCCC4)cc31)[C@H]2c1ccc(OCCO)cc1 | -0.656
CC=CC(O)C1C=CC2C(=O)N(c3ccccc3)C(=O)C2N1Nc1ccc(C(C)C)cc1 (stereo not drawn) | -0.747
O=C1OCCC=C[C@H]2OC34C=CCN(Cc5ccccc5)C(=O)[C@H]3N(CCCCCO)C(=O)[C@@H]4C12 (stereo partly drawn) | 0.0195
COCCOC(=O)N1C(=O)[C@@]2(c3cc(C#CCNC(N)=O)ccc31)[C@H](c1ccc(O)cc1)N1[C@H](c3ccccc3)[C@H](c3ccccc3)OC(=O)[C@H]1[C@@H]2C(=O)Nc1nc2ccccc2s1 | 0.0446
O=C1O[C@H](c2ccccc2)[C@H](c2ccccc2)N2[C@H]1[C@@H](C(=O)O)[C@]1(C(=O)Nc3ccc(C#CC4(O)CCCCCC4)cc31)[C@H]2c1ccc(OCCO)cc1 | 0.362
O=C1OCCC=C[C@H]2OC34C=CCN(c5ccc6ccccc6c5)C(=O)[C@H]3N(CCCCCO)C(=O)[C@@H]4C12 (stereo partly drawn) | 0.405
Cc1ccc(S[C@]2(C(=O)NC3CC3)CC(=O)N(C3CCCCC3)[C@@H]2c2ccc(CO)cc2I)cc1 | -1.34
COc1cc2c(cc1O)C(C)N(Cc1cccc(OC(F)(F)F)c1)CC2 (stereo not drawn) | -2.03

SMILES | z-score
COc1ccc(C#Cc2ccc3c(c2)[C@]2(C(=O)N3)[C@H](c3ccc(O)cc3)N3[C@H](c4ccccc4)[C@H](c4ccccc4)OC(=O)[C@H]3[C@@H]2C(=O)N2CCCCCCC2)cc1 | -2.08
COC(=O)[C@@]1(Cc2ccccc2)[C@H]2c3cc(C(=O)N(C)C)n(Cc4cc(C)n(C)n4)c3C[C@H]2CN1C(=O)c1ccccc1 | -1.19
C=CC(COC(C)=O)NS(=O)(=O)c1ccc(Br)cc1 (stereo not drawn) | 1.95
COC(=O)c1c(CC[C@@H](CO)NC(=O)N[C@@H](Cc2ccccc2)Cn2cc(C3(O)CCCCC3)nn2)oc(C(C)=O)c1C(=O)OC | -2.48
COC(=O)C(CC#Cc1ccc2c(c1)[C@]1(C(=O)N2)[C@H](C(=O)NC[C@H](O)c2ccccc2)[C@H]2C(=O)O[C@H](c3ccccc3)[C@H](c3ccccc3)N2[C@@H]1c1ccc(OCCO)cc1)C(=O)OC | -2.15
C=CCC(OC(C)=O)[C@@H]1[C@@H](N(Cc2ccc(-c3cccc(C(F)(F)F)c3)o2)C(=O)c2ccc(C)cc2)c2cc(OCCCO)ccc2N1C(=O)c1ccc(-c2ccccc2)cc1 (stereo partly drawn) | -2.5
COc1cccc(C(=O)O[C@H]2CC[C@]3(C)C4=C(CCC3C2(C)C)[C@]2(C)CC[C@H]([C@H](C)CCCC(C)C)[C@@]2(C)CC4)c1 (stereo partly drawn) | -0.0127
CN(C)C(=O)[C@@]1(CCC(=O)OC(C)(C)C)N=C(c2ccc(OCCCO)cc2)O[C@H]1c1ccccc1 | -1.8
O=C1OCCC/C=C\[C@H]2OC34C=CCN(Cn5nnc6ccccc65)C(=O)[C@H]3N(CCCCCO)C(=O)[C@@H]4C12 (stereo partly drawn) | 0.961
C=C[C@H](C)[C@@H](O)c1ccc(O)c2ccccc12 | -0.935
COc1ccc(CCNC(=O)[C@@]2(Sc3ccc(C)cc3)CC(=O)N(Cc3ccccc3Cl)[C@@H]2c2ccc(CO)cc2I)cc1 | -0.694
COCCOC(=O)N1C(=O)[C@@]2(c3cc(C#CCNC(N)=O)ccc31)[C@H](C(=O)N1CCN(c3ncccn3)CC1)[C@H]1C(=O)O[C@H](c3ccccc3)[C@H](c3ccccc3)N1[C@@H]2c1ccccc1OCCO | -2.4
CCCCCN1CC=CC23O[C@@H]4/C=C\CCCOC(=O)C4[C@H]2C(=O)N(CCCCCCO)[C@@H]3C1=O (stereo partly drawn) | -1.13
O=C1N(CCS(=O)(=O)c2ccccc2)Cc2ccccc2C[C@]12N=C(c1ccc(OCCCO)cc1)O[C@@H]2c1ccccc1 | -2.34
COC(=O)[C@@]1(Cc2ccccc2N=[N+]=[N-])COC(c2ccc(OCCCO)cc2)=N1 | -0.82
C=C(CCCC)C(=O)CC[C@H](OC(=O)c1cccnc1)c1cccc(OCCO)c1 | -3.03
CCOC(=O)C[C@H]1[C@H](OC(=O)c2ccc(-c3ccccc3)cc2)[C@@H](NC(=O)c2ccc3ccccc3c2)c2cc(OCCCO)ccc2N1C(=O)Cc1ccc(OC)cc1 | -0.884
